Test results from PubChem BioAssay (NCATS).
Results filed as inconclusive are left out. Where a call stands in place of a potency, no number is given. Active and inactive are the calls of the source. The call rests on the fitted dose curve; in most records, active means well fitted inhibition curve with a large enough effect; inconclusive means small, poorly fitted or top-dose-only effect; inactive means no such curve, though single readings can be large or run the other way.

Test: Primary fluorescence-based thiol-reactive (MSTI) qHTS assay for identification of artifact compounds. (AID 1845221); further: nearly all actives have a fitted effect of over 65% in size
Details: MSTI thiol-reactivity probe, 1 h; series mostly up to 53.8 µM
Summary of the method: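 Compounds were incubated 1 h at room temperature in the dark with the MSTI probe (4 uM) in PBS pH 7.4, 2% DMSO. Signals were normalized between Acetyl-MSTI and MSTI.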
Potency means the concentration at half of the fitted maximal effect.

Row | SMILES | Potency
1 | O=C(O)/C=C/c1ccc(O[C@@H]2O[C@H](CO)[C@@H](O)[C@H](O)[C@H]2O)cc1 | inactive
2 | O=C(OCC1=C[C@@H](O)[C@@H]2C=CO[C@@H](O[C@@H]3O[C@H](CO)[C@@H](O)[C@H](O)[C@H]3O)[C@H]12)c1ccc(O)cc1 | 10.3 µM (active)
3 | Cc1cc(-c2nncc3c(C(C)(C)C)c(OCc4ncnn4C)nn23)no1 | inactive
4 | CC1=C2C[C@@]3(C)C(CCC[C@@H]3C)C(O)C2(O)OC1=O (stereo partly specified) | inactive
5 | CO[C@@H]1[C@]2(O)C(=O)N3/C=C\C(C)(C)c4[nH]c5ccccc5c4/C=C\3C(=O)N2[C@]23[C@H](CO)C(C)(C)N2c2ccccc2[C@]13O | 1.84 µM (active)
6 | CSC(=O)OCC1=C[C@@H]2OC(=O)C3=CO[C@@H](O[C@@H]4O[C@H](CO)[C@@H](O)[C@H](O)[C@H]4O)[C@H]1[C@@H]32 | 6.53 µM (active)
7 | C[C@@]1(O)[C@H](O)[C@@H](CO)O[C@H]1n1cnc2c(=O)[nH]c(N)nc21 | inactive
8 | CC(=O)OC1C(O)/C(C)=C\C2C(OC(=O)c3ccccc3)C(C)CC2(OC(C)=O)C(OC(C)=O)C(C)/C=C/C(C)(C)C1OC(C)=O (stereo unspecified) | inactive
9 | C=C1[C@@H]2CC[C@@]3(C)[C@H](c4ccoc4)OC(=O)C[C@]13O[C@H]1CC(=O)C(C)(C)[C@H](C(O)C(=O)OC)[C@]12C (stereo partly specified) | inactive
10 | CC(CCO)CCC1C2(C)CCCC(C)(C)C2CC[C@@]1(C)O (stereo partly specified) | inactive
11 | O=C(/C=C/c1ccc(O)cc1)OCC1OC(O)C(OC2OC(CO)C(O)C(O)C2O)C(O)C1O (stereo unspecified) | inactive
